“And” between values parts separate entries of the source, which are not always exact repeats. Equal entries are not always repeated. The whole screen tested about 5,500 compounds, of which about 2,000 (36%) were called active. Inconclusive results (about 18%) are left out. Cut-off read from the data, not from the text of the source: active = normalized growth mostly below about 0.91 (no sharp cut-off); inconclusive = no clear call, values can overlap the other calls; inactive = mostly above about 0.92. The list shows a part of the results.
Test: chemical genetic growth profiling, strain panel (AID 1159580);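 note: tested at 20 µM; growth read once vehicle control cultures reached saturation at 30 °C; 1 = growth at the plate median or of vehicle wells; lower values mean less growth of the strain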
Conditions: growth OD

Measured: normalized growth

O[C@H]1[C@H](O)[C@@H](O)C2OC[C@H]1O2
active: S. cerevisiae deletion strains, locus YDL185W, strain tfp1, hits give low values 0.901
inactive: S. cerevisiae deletion strains, locus YAL013W, strain DEP1, hits give low values 1 | S. cerevisiae deletion strains, locus YBR021W, strain FUR4, hits give low values 1.03 | S. cerevisiae deletion strains, locus YBR229C, strain ROT2, hits give low values 0.961 | S. cerevisiae deletion strains, locus YCL029C, strain bik1, hits give low values 0.986 | S. cerevisiae deletion strains, locus YDL035C, strain GPR1, hits give low values 0.986 | S. cerevisiae deletion strains, locus YDL074C, strain BRE1, hits give low values 0.929 | S. cerevisiae deletion strains, locus YDL101C, strain DUN1, hits give low values 0.943 | S. cerevisiae deletion strains, locus YDL134C, strain PPH21, hits give low values 0.99 | S. cerevisiae deletion strains, locus YDL192W, strain arf1, hits give low values 0.986 | S. cerevisiae deletion strains, locus YDR101C, strain arx1, hits give low values 0.994 | S. cerevisiae deletion strains, locus YDR150W, strain NUM1, hits give low values 0.992 | S. cerevisiae deletion strains, locus YDR162C, strain NBP2, hits give low values 0.918 | S. cerevisiae deletion strains, locus YDR318W, strain mcm21, hits give low values 0.998 | S. cerevisiae deletion strains, locus YDR388W, hits give low values 0.992 | S. cerevisiae deletion strains, locus YDR502C, strain sam2, hits give low values 0.983 | S. cerevisiae deletion strains, locus YEL061C, strain CIN8, hits give low values 0.986 | S. cerevisiae deletion strains, locus YER110C, hits give low values 0.983 | S. cerevisiae deletion strains, locus YER155C, strain BEM2, hits give low values 0.988 | S. cerevisiae deletion strains, locus YER167W, strain BCK2, hits give low values 1 | S. cerevisiae deletion strains, locus YGL078C, strain dbp3, hits give low values 0.987 | S. cerevisiae deletion strains, locus YGL086W, strain mad1, hits give low values 1 | S. cerevisiae deletion strains, locus YGL248W, strain PDE1, hits give low values 0.975 | S. cerevisiae deletion strains, locus YGR078C, strain PAC10, hits give low values 0.951 | S. cerevisiae deletion strains, locus YGR135W, strain pre9, hits give low values 0.982 | S. cerevisiae deletion strains, locus YGR229C, strain SMI1, hits give low values 0.975 | S. cerevisiae deletion strains, locus YGR252W, strain gcn5, hits give low values 1 | S. cerevisiae deletion strains, locus YHR030C, strain SLT2, hits give low values 1 and 0.967 | S. cerevisiae deletion strains, locus YHR079C, strain IRE1 (second series), hits give low values 0.999 | S. cerevisiae deletion strains, locus YHR079C, strain IRE1, hits give low values 0.967 | S. cerevisiae deletion strains, locus YHR094C, strain hxt1, hits give low values 1 | S. cerevisiae deletion strains, locus YHR129C, strain ARP1, hits give low values 0.993 | S. cerevisiae deletion strains, locus YHR200W, strain rpn10, hits give low values 0.992 | S. cerevisiae deletion strains, locus YIL066C, strain RNR3, hits give low values 0.98 | S. cerevisiae deletion strains, locus YIL073C, strain SPO22, hits give low values 1.01 | S. cerevisiae deletion strains, locus YIL125W, strain kgd1, hits give low values 0.988 | S. cerevisiae deletion strains, locus YIR030C, strain dcg1, hits give low values 0.983 | S. cerevisiae deletion strains, locus YJL095W, strain BCK1, hits give low values 0.98 and 0.977 | S. cerevisiae deletion strains, locus YJL134W, strain LCB3, hits give low values 0.984 | S. cerevisiae deletion strains, locus YJL168C, strain set2, hits give low values 0.982 | S. cerevisiae deletion strains, locus YJL187C, strain SWE1 (second series), hits give low values 0.972 | S. cerevisiae deletion strains, locus YJR043C, strain POL32, hits give low values 0.999 | S. cerevisiae deletion strains, locus YJR066W, strain TOR1, hits give low values 0.919 | S. cerevisiae deletion strains, locus YJR075W, strain HOC1, hits give low values 0.936 | S. cerevisiae deletion strains, locus YKL009W, strain mrt4, hits give low values 0.977 | S. cerevisiae deletion strains, locus YKL068W, hits give low values 0.982 | S. cerevisiae deletion strains, locus YKL085W, strain MDH1 (second series), hits give low values 1.02 | S. cerevisiae deletion strains, locus YKL085W, strain MDH1, hits give low values 1.02 | S. cerevisiae deletion strains, locus YKL190W, strain CNB1, hits give low values 0.98 | S. cerevisiae deletion strains, locus YKR001C, strain vps1, hits give low values 0.998 | S. cerevisiae deletion strains, locus YLR039C, strain RIC1, hits give low values 0.968 | S. cerevisiae deletion strains, locus YLR058C, strain SHM2, hits give low values 0.972 | S. cerevisiae deletion strains, locus YLR102C, strain apc9, hits give low values 0.984 | S. cerevisiae deletion strains, locus YLR113W, strain HOG1, hits give low values 0.999 | S. cerevisiae deletion strains, locus YLR262C, strain YPT6, hits give low values 0.935 | S. cerevisiae deletion strains, locus YLR268W, strain sec22, hits give low values 0.963 | S. cerevisiae deletion strains, locus YLR330W, strain CHS5, hits give low values 0.988 | S. cerevisiae deletion strains, locus YLR342W, strain FKS1 (second series), hits give low values 1.04 | S. cerevisiae deletion strains, locus YLR371W, strain rom2, hits give low values 0.938 | S. cerevisiae deletion strains, locus YLR418C, strain cdc73, hits give low values 0.961 | S. cerevisiae deletion strains, locus YML016C, strain PPZ1, hits give low values 0.983 | S. cerevisiae deletion strains, locus YML032C, strain rad52, hits give low values 1 | S. cerevisiae deletion strains, locus YML124C, strain tub3, hits give low values 0.992 | S. cerevisiae deletion strains, locus YMR078C, strain ctf18, hits give low values 0.987 | S. cerevisiae deletion strains, locus YMR223W, strain ubp8, hits give low values 1.01 | S. cerevisiae deletion strains, locus YMR263W, strain SAP30, hits give low values 0.94 | S. cerevisiae deletion strains, locus YMR307W, strain GAS1, hits give low values 1.04 | S. cerevisiae deletion strains, locus YNL067W, strain RPL9B, hits give low values 0.951 | S. cerevisiae deletion strains, locus YNL128W, strain TEP1, hits give low values 0.926 | S. cerevisiae deletion strains, locus YNL153C, strain GIM3, hits give low values 0.97 | S. cerevisiae deletion strains, locus YNL183C, strain NPR1, hits give low values 0.905 | S. cerevisiae deletion strains, locus YNL233W, strain BNI4, hits give low values 0.978 | S. cerevisiae deletion strains, locus YNL250W, strain rad50, hits give low values 0.992 | S. cerevisiae deletion strains, locus YNL271C, strain bni1, hits give low values 0.984 | S. cerevisiae deletion strains, locus YNL298W, strain CLA4, hits give low values 1 | S. cerevisiae deletion strains, locus YNL307C, strain MCK1, hits give low values 1 | S. cerevisiae deletion strains, locus YNL322C, strain KRE1, hits give low values 0.967 | S. cerevisiae deletion strains, locus YNR052C, strain pop2, hits give low values 0.978 | S. cerevisiae deletion strains, locus YOL006C, strain TOP1, hits give low values 0.935 | S. cerevisiae deletion strains, locus YOL012C, strain htz1 0.683 | S. cerevisiae deletion strains, locus YOL147C, strain pex11, hits give low values 0.997 | S. cerevisiae deletion strains, locus YOR061W, strain CKA2, hits give low values 0.952 | S. cerevisiae deletion strains, locus YOR069W, strain VPS5, hits give low values 0.99 | S. cerevisiae deletion strains, locus YOR136W, strain idh2, hits give low values 0.99 | S. cerevisiae deletion strains, locus YOR144C, strain elg1, hits give low values 0.983 | S. cerevisiae deletion strains, locus YOR184W, strain ser1, hits give low values 1.01 | S. cerevisiae deletion strains, locus YOR231W, strain MKK1, hits give low values 0.98 | S. cerevisiae deletion strains, locus YOR316C, strain cot1, hits give low values 0.977 | S. cerevisiae deletion strains, locus YPL055C, strain LGE1, hits give low values 0.931 | S. cerevisiae deletion strains, locus YPL241C, strain CIN2, hits give low values 0.983 | S. cerevisiae deletion strains, locus YPL256C, strain CLN2, hits give low values 0.972 | S. cerevisiae deletion strains, locus YPR119W, strain clb2, hits give low values 0.992 | S. cerevisiae deletion strains, locus YPR141C, strain kar3, hits give low values 0.969 | S. cerevisiae deletion strains, locus YPR163C, strain tif3, hits give low values 0.995 | S. cerevisiae deletion strains, locus YPR167C, strain met16, hits give low values 0.972 | S. cerevisiae deletion strains, strain wtn01, hits give low values 0.943 | S. cerevisiae strains, strain wild type, hits give low values 1.01

From PubChem BioAssay AID1159580 (chemical genetic matrix, 2015)
